What is called AC50 is the concentration giving half of the maximal activity seen.

Where “and” joins values, the source holds several entries; their conditions need not be identical. Identical values can stand only once. Calls of active or inactive are those of the source. How the source made its calls: active means hit-call score of the fitted dose curve at least 0.9, where 1 is the maximum; inactive means score below 0.9.

The results in this text go back to PubChem BioAssay (EPA / NIEHS).

One assay is described as follows: CCTE_Mundy_HCI_Cortical_Synap_Neur_Matur_NeuriteSpotCountPerNeuriteLength: CCTE's Synaptogenesis and Neurite Maturation Assay in rat cortical cells for Neurite Spot Count per Neurite Length, Mundy Lab (AID 2284210).
Settings: not given
In a few lines: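 Rat primary cortical cultures, AraC added at DIV 5 to suppress glia; chemical exposure from DIV 7 to DIV 12. Fixed cells stained for MAP2 and synaptophysin plus Hoechst; synaptophysin puncta per neurite length quantified by high-content imaging, relative to DMSO.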
For `CC(C)(C)c1ccccc1OP(=O)(Oc1ccccc1)Oc1ccccc1`, the compound was classed as inactive.

Consider `O=P1(N(CCCl)CCCl)NCCCO1` (stereo unspecified), for which the call was inactive.

For `CO/N=C(/C(=O)OC)c1ccccc1COc1ccccc1C`, the AC50 is 3.36 µM (active).

Regarding `CCC1(c2ccccc2)C(=O)N=C(O)NC1=O` (stereo unspecified), the call was inactive.

As to `CCCCC(CC)COP(=O)(Oc1ccccc1)Oc1ccccc1` (stereo unspecified), the outcome was inactive.

As to `O=C(O)C(F)(OC(F)(F)C(F)(F)C(F)(F)F)C(F)(F)F` (stereo unspecified), the result was inactive.

Take `CCOP(=S)(OCC)SCSCC`: the half-maximal activity concentration (AC50) was 50 µM (active) and 67.2 µM (active).

Turning to `CCOc1ccc(C(C)(C)COCc2cccc(Oc3ccccc3)c2)cc1`, the AC50 is 23.7 µM (active).

A short description of a further assay: CCTE_Mundy_HCI_Cortical_Synap_Neur_Matur_BPCount: CCTE's Synaptogenesis and Neurite Maturation Assay in rat cortical cells for Branch Point Count, Mundy Lab (AID 2284211).
Settings: not given
Put shortly:
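Branch point number is quantified by automated imaging of fluorescently labelled neurites and synapses in rat primary cortical neurons exposed from DIV 7 to DIV 12. Activity is analysed relative to DMSO negative control.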
With `CC(C)(C)c1ccccc1OP(=O)(Oc1ccccc1)Oc1ccccc1`, the half-maximal activity concentration (AC50) was 2.98 µM (active).

On to `O=P1(N(CCCl)CCCl)NCCCO1` (stereo unspecified), for which the compound was called inactive.

Consider `CO/N=C(/C(=O)OC)c1ccccc1COc1ccccc1C`, for which the concentration at half-maximal activity (AC50) is 5.13 µM (active).

With `CCC1(c2ccccc2)C(=O)N=C(O)NC1=O` (stereo unspecified), the call was inactive.

For `CCCCC(CC)COP(=O)(Oc1ccccc1)Oc1ccccc1` (stereo unspecified), the compound was classed as inactive.

Regarding `O=C(O)C(F)(OC(F)(F)C(F)(F)C(F)(F)F)C(F)(F)F` (stereo unspecified), the compound was classed as inactive.

For the compound `CCOP(=S)(OCC)SCSCC`, the concentration at half-maximal activity (AC50) was 80.7 µM (active) and 50 µM (active).

Turning to `CCOc1ccc(C(C)(C)COCc2cccc(Oc3ccccc3)c2)cc1`, the AC50 was 26.8 µM (active).

Another assay is described as follows: CCTE_Mundy_HCI_Cortical_NOG_NeuriteCount: CCTE's Neurite Outgrowth Assay in rat cortical cells for Neurite Count, Mundy Lab (AID 2284212).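 Further: cells fixed about two days after chemical exposure began.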
Settings: not given
Put shortly:
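Neurite number per cell from high-content imaging of betaIII-tubulin immunostaining, with Hoechst nuclear counterstain.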
Take `CC(C)(C)c1ccccc1OP(=O)(Oc1ccccc1)Oc1ccccc1`: the AC50 is 19 µM (active).

Take `O=P1(N(CCCl)CCCl)NCCCO1` (stereo unspecified): the compound was called inactive.

Consider `CO/N=C(/C(=O)OC)c1ccccc1COc1ccccc1C`, for which the AC50 is 19.1 µM (active).

For `CCC1(c2ccccc2)C(=O)N=C(O)NC1=O` (stereo unspecified), the outcome was inactive.

As to `CCCCC(CC)COP(=O)(Oc1ccccc1)Oc1ccccc1` (stereo unspecified), the call was inactive.

Turning to `O=C(O)C(F)(OC(F)(F)C(F)(F)C(F)(F)F)C(F)(F)F` (stereo unspecified), the compound was called inactive.

In the case of `CCOP(=S)(OCC)SCSCC`, the call was inactive.

For the compound `CCOc1ccc(C(C)(C)COCc2cccc(Oc3ccccc3)c2)cc1`, the half-maximal activity concentration (AC50) was 21.9 µM (active).

A further assay in a line: CCTE_Mundy_HCI_Cortical_NOG_NeuriteLength: CCTE's Neurite Outgrowth Assay in rat cortical cells for Neurite Length, Mundy Lab (AID 2284213).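 On AC50: neurites imaged about 48 to 50 h after chemical exposure began.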
Settings: not given
In a few lines: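 Neurite length was read by high-content imaging of βIII-tubulin-labelled neurites in rat primary cortical cultures. Activity was fitted relative to DMSO.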
In the case of `CC(C)(C)c1ccccc1OP(=O)(Oc1ccccc1)Oc1ccccc1`, the concentration at half-maximal activity (AC50) was 21.6 µM (active).

On to `O=P1(N(CCCl)CCCl)NCCCO1` (stereo unspecified), for which the outcome was inactive.

For `CO/N=C(/C(=O)OC)c1ccccc1COc1ccccc1C`, the AC50 is 14.5 µM (active).

Consider `CCC1(c2ccccc2)C(=O)N=C(O)NC1=O` (stereo unspecified), for which the result was inactive.

As to `CCCCC(CC)COP(=O)(Oc1ccccc1)Oc1ccccc1` (stereo unspecified), the call was inactive.

For the compound `O=C(O)C(F)(OC(F)(F)C(F)(F)C(F)(F)F)C(F)(F)F` (stereo unspecified), the compound was called inactive.

As for `CCOP(=S)(OCC)SCSCC`, the result was inactive.

On to `CCOc1ccc(C(C)(C)COCc2cccc(Oc3ccccc3)c2)cc1`, for which the call was inactive.

A further assay in a line: CCTE_Mundy_HCI_Cortical_Synap_Neur_Matur_NeuriteLength: CCTE's Synaptogenesis and Neurite Maturation Assay in rat cortical cells for Neurite Length, Mundy Lab (AID 2284214).
Settings: not given
Put shortly: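 Neurite length in rat primary cortical cultures is imaged after MAP2, synaptophysin and Hoechst staining. Dosing starts DIV 7, ending DIV 12; DMSO serves as negative control and baseline.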
Consider `CC(C)(C)c1ccccc1OP(=O)(Oc1ccccc1)Oc1ccccc1`, for which the AC50 was 1.6 µM (active).

Take `O=P1(N(CCCl)CCCl)NCCCO1` (stereo unspecified): the result was inactive.

On to `CO/N=C(/C(=O)OC)c1ccccc1COc1ccccc1C`, for which the AC50 was 6.23 µM (active).

On to `CCC1(c2ccccc2)C(=O)N=C(O)NC1=O` (stereo unspecified), for which the outcome was inactive.

`CCCCC(CC)COP(=O)(Oc1ccccc1)Oc1ccccc1` (stereo unspecified): the call was inactive.

Turning to `O=C(O)C(F)(OC(F)(F)C(F)(F)C(F)(F)F)C(F)(F)F` (stereo unspecified), the call was inactive.

On to `CCOP(=S)(OCC)SCSCC`, for which the AC50 was 78.1 µM (active) and 70.2 µM (active).

As for `CCOc1ccc(C(C)(C)COCc2cccc(Oc3ccccc3)c2)cc1`, the AC50 is 3.81 µM (active).

The next assay is described as follows: CCTE_Mundy_HCI_Cortical_Synap_Neur_Matur_NeuriteSpotCountPerNeuron: CCTE's Synaptogenesis and Neurite Maturation Assay in rat cortical cells for Neurite Spot Count per Neuron Count, Mundy Lab (AID 2284215).
Settings: not given
Put shortly:
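Rat primary cortical cultures given AraC at DIV 5, dosed from DIV 7 to DIV 12 with media change. Fixed, stained for MAP2, synaptophysin and Hoechst; neurite-associated synaptophysin puncta per neuron quantified by high-content imaging versus DMSO.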
With `CC(C)(C)c1ccccc1OP(=O)(Oc1ccccc1)Oc1ccccc1`, the concentration at half-maximal activity (AC50) was 2.07 µM (active).

Take `O=P1(N(CCCl)CCCl)NCCCO1` (stereo unspecified): the compound was called inactive.

As to `CO/N=C(/C(=O)OC)c1ccccc1COc1ccccc1C`, the AC50 was 3.31 µM (active).

For the compound `CCC1(c2ccccc2)C(=O)N=C(O)NC1=O` (stereo unspecified), the compound was called inactive.

Consider `CCCCC(CC)COP(=O)(Oc1ccccc1)Oc1ccccc1` (stereo unspecified), for which the compound was called inactive.

With `O=C(O)C(F)(OC(F)(F)C(F)(F)C(F)(F)F)C(F)(F)F` (stereo unspecified), the outcome was inactive.

With `CCOP(=S)(OCC)SCSCC`, the AC50 was 50 µM (active).

In the case of `CCOc1ccc(C(C)(C)COCc2cccc(Oc3ccccc3)c2)cc1`, the AC50 was 11.9 µM (active).

The next assay is described as follows: TAMU_PeakParms_SingleDonor1434_Chronotropy: Texas A&M University (TAMU) 1.5-hr Human Induced Pluripotent Stem Cell (iPSC)-derived Cardiomyocytes Calcium (Ca+2) Flux Assay for Cardiotoxicity: Chronotropy (changes in peak frequency) (AID 2284217). To be noted: actives raise or lower the signal. In a few lines: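 Beat rate, as mean Ca2+-flux peak frequency, was read from donor 1434 iPSC cardiomyocytes 90 min after exposure to 0.2–100 uM test chemical (0.5% DMSO). Wells that stopped beating were excluded; EC05 from bidirectional DMSO-referenced fitting.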
Regarding `CC(C)(C)c1ccccc1OP(=O)(Oc1ccccc1)Oc1ccccc1`, the concentration at half-maximal activity (AC50) was 32 µM (active).

As for `O=P(Oc1ccccc1)(Oc1ccccc1)Oc1ccccc1`, the result was inactive.

For the compound `CCC1(c2ccccc2)C(=O)N=C(O)NC1=O` (stereo unspecified), the concentration at half-maximal activity (AC50) was 29.7 µM (active).

Turning to `CCCCC(CC)COP(=O)(Oc1ccccc1)Oc1ccccc1` (stereo unspecified), the outcome was inactive.

In the case of `c1cc2c3c(cccc3c1)CC2`, the AC50 is 32.2 µM (active).

The next assay can be described thus: CCTE_Mundy_HCI_Cortical_Synap_Neur_Matur_SynapseCount: CCTE's Synaptogenesis and Neurite Maturation Assay in rat cortical cells for Synapse Count, Mundy Lab (AID 2284218).
Settings: not given
Put shortly:
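Synapse count per neuron is measured in rat cortical neurons exposed to chemicals between DIV 7 and DIV 12, with glial growth arrested by AraC at DIV 5. Synaptophysin and MAP2 staining is imaged automatically; activity is fitted relative to DMSO.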
As for `CC(C)(C)c1ccccc1OP(=O)(Oc1ccccc1)Oc1ccccc1`, the AC50 is 2.69 µM (active).

Turning to `O=P1(N(CCCl)CCCl)NCCCO1` (stereo unspecified), the compound was called inactive.

As for `CO/N=C(/C(=O)OC)c1ccccc1COc1ccccc1C`, the half-maximal activity concentration (AC50) was 3.28 µM (active).

Take `CCC1(c2ccccc2)C(=O)N=C(O)NC1=O` (stereo unspecified): the compound was classed as inactive.

With `CCCCC(CC)COP(=O)(Oc1ccccc1)Oc1ccccc1` (stereo unspecified), the compound was called inactive.

As for `O=C(O)C(F)(OC(F)(F)C(F)(F)C(F)(F)F)C(F)(F)F` (stereo unspecified), the result was inactive.

As for `CCOP(=S)(OCC)SCSCC`, the half-maximal activity concentration (AC50) is 50 µM (active) and 67.7 µM (active).

Consider `CCOc1ccc(C(C)(C)COCc2cccc(Oc3ccccc3)c2)cc1`, for which the AC50 was 15 µM (active).
